# Among all 370,000 compounds or so, about 6,800 (1.8%) were called active. The entries come from a sample that favours actives as a whole. Values without a mark were called inactive.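 Rule for the calls: active = activation above a cutoff set at the mean of all screened compounds plus 3 SD (cut at about 10% in these data); inactive = the rest.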
# Tested on: Nuclear hormone receptor DAF-12 (Heterodera glycines), GAL4 fusion
# Test: hgDAF-12 GAL4 fusion reporter activation – cell-based, luminescence, HEK293, UAS-luciferase, primary screen (AID 687014);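 note: 0% = DMSO wells and 100% = sodium butyrate wells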
# Conditions: HEK293 GAL4-hgDAF12 UAS-luciferase reporter, agonist luminescence; at 6.8 µM; active compounds read high; normalized to butyrate control
row,SMILES,activation
1,Cc1ccc2nc(-c3ccc(NC(=O)CN(C)S(=O)(=O)c4ccccc4)cc3)sc2c1,11.4% (active)
2,Cc1cc(=O)n2nc(N3CCCC(C(=O)N4CCN(C)CC4)C3)sc2n1 (stereo not given),-0.62%
3,CC(C)c1ccc(C=NNc2ccc([N+](=O)[O-])cn2)cc1,16.8% (active)
4,COc1ccc(S(=O)(=O)N[C@@H]2C=C[C@@H](CC(=O)N3CCc4ccccc4C3)O[C@@H]2CO)cc1,-1.55%
5,CSCCNC(=O)c1ccc2nc(Cc3ccccc3F)oc2c1,10.5% (active)
6,CCCCCCCCNS(=O)(=O)/C=C/c1cc(C)ccc1CNC(=O)OC(C)(C)C,0.08%
7,CC(C)(C)C(=O)c1cnc(Nc2ccccc2)s1,15.3% (active)
8,CCOC(=O)[C@@]12CN(C(=O)OC(C)(C)C)CC=C1N(Cc1ccc(OC)cc1)C(=O)[C@H]2CC(=O)NCc1ccc(OC)c(OC)c1,-0.18%
9,CC(C)(C)OC(=O)N[C@H](C(=O)OC(C)(C)C)c1ccc(Br)cc1,2.51%
10,CC(=O)Nc1cccc(C(=O)OCC(=O)NCc2cc(C)c(O)c(C)c2)c1,3.44%
11,CCOc1ccc(NC(=O)N(CCC(C)C)C(C)c2ccco2)cc1 (stereo not given),-1.26%
12,CN(c1ccccc1)S(=O)(=O)c1ccc(C(=O)NCCc2ccccc2)cc1,4.14%
13,COc1ccc(C(=O)COC(=O)C(O)c2ccccc2)c(OC)c1 (stereo not given),10.7% (active)
14,C/C(=N/NC(=O)c1ccc(Br)o1)c1ccc(C)o1,11.9% (active)
15,CN(C)C(=O)c1ccc(NC(=O)COC(=O)c2cc3c(s2)CCCCC3)cc1,2.42%
16,CCOC(=O)N1CCN(C(=O)C[C@H]2C[C@@]3(C(=O)OC)C(=C[C@H](C4CCCC4)O[C@@H]3C)N(Cc3ccccc3)C2=O)CC1,-1.3%
17,Cn1nc(-c2ccccc2)c(CSc2cccc(Cl)c2)c1Cl,-1.11%
18,CC(C)=CCc1c(O)c(CC=C(C)C)c2occ(-c3ccc(O)cc3)c(=O)c2c1O,1.09%
19,COc1cc(C(=O)Nn2c(O)c(C3=c4ccccc4=NC3=O)sc2=S)ccc1O,5.04%
20,O=S1(=O)c2ccc(N3CCN(Cc4ccccc4F)CC3)cc2Oc2ccccc2CN1Cc1cn(Cc2ccc(Cl)cc2)nn1,0.48%
21,Cc1cc(C)nc(NC(=S)N2CCN(c3ccc(C(F)(F)F)cn3)CC2)c1,-6.42%
22,COc1ccc([C@H]2OC(=O)C[C@H]2C(=O)N2CCN(c3ccccc3F)CC2)cc1OC,0.07%
23,COCCNC(=O)c1ccc2nc(Cc3ccc(OC)c(OC)c3)oc2c1,4.83%

row,SMILES,activation
1,CCCN(CCC)c1ccc(C(O)c2nnc(-c3ccccc3)o2)cc1 (stereo not given),-0.77%
2,CCOC(=O)C1=C(C)NC2=C(C(=O)CC(C)(C)C2)C1c1ccc2c(c1)OCO2 (stereo not given),-2.39%
3,COc1ccc(/C(N)=N/OC(=O)Oc2ccccc2)cc1,1.76%
4,CC(=O)N1CCc2cc(S(=O)(=O)NCCC(=O)N3CCCC3)ccc21,0.07%
5,O=C(CNC(=O)c1ccccc1F)OCC(=O)c1c[nH]c2ccccc12,1.04%
6,Clc1ccccc1-c1cc(COc2ccc3ccccc3c2)no1,0%
7,COc1ccc(-c2cn3ccsc3n2)cc1,14.1% (active)
8,CC(=O)C1=C(C)N(Cc2ccccc2)C(=S)NC1c1cccc(Br)c1 (stereo not given),-0.58%
9,O=C(Nc1cccc(-n2cnnn2)c1)c1cccnc1,0.26%
10,CC(C)(C)c1nnc(NC(=O)C2c3ccccc3Oc3ccccc32)s1,0.43%
11,Cc1ccccc1CN1CCCCC(NC(=O)c2cccc(C#N)c2)C1=O (stereo not given),-2.73%
12,O=C(NNC(=S)NC1CCCCC1)c1ccccc1Cl,-1.15%
13,CCOc1ccccc1/C=N/Nc1nc2ccccc2o1,10.6% (active)
14,Cc1ccc(Cc2c(-c3ccc(Cl)cc3)nc3c4ccccc4ccn23)cc1,4.25%
15,COc1ccc(Nc2nc(-c3ccccc3)cs2)cc1,22.4% (active)
16,CCC(C)[C@@H](C(=O)OC)N(CCc1cn(Cc2ccccc2)nn1)S(=O)(=O)c1ccccc1Br (stereo not given in full),-4.53%
17,COc1ccc(/C=N/Nc2ccccc2C(=O)O)cc1,12.8% (active)
18,O=C(CSc1nnc(-c2cccc(Cl)c2)n1Cc1ccco1)Nc1ccc(OCc2ccccc2)cc1,-1.62%
19,COC(=O)c1ccccc1Oc1c(F)c(F)nc(N2CCOCC2)c1F,-0.09%
20,COc1cccc(CNCc2ccc3c(c2)OCO3)c1,-0.87%
21,COc1cc(/C=C(\C#N)c2nc3c(s2)CC(C)CC3)ccc1O (stereo not given),13.1% (active)
22,CC(C)(C)OC(=O)NCc1cc(F)ccc1/C=C/S(=O)(=O)NCCc1ccccc1,0.64%
23,O=S1(=O)c2ccc(Br)cc2OC[C@H](Cc2ccccc2)N1Cc1cn(Cc2ccccc2)nn1,-1.13%

row,SMILES,activation
1,Cc1cc(NS(=O)(=O)c2ccc(NC(=O)CSc3nnc(SCc4ccc(F)cc4)s3)cc2)nc(C)n1,1.18%
2,COc1ccc(N2CCN(CCNS(=O)(=O)c3ccc(C(C)(C)C)cc3)CC2)cc1,0.34%
3,N#Cc1ccc(OCC(=O)Nc2nc(-c3ccccn3)cs2)cc1,-6.22%
4,CCOC(=O)C1CCCN(C(=O)c2cc(-c3cccs3)oc2C)CC1 (stereo not given),-2.05%
5,COc1cccc(C(O)c2nc(-c3ccc(C)c(C)c3)cs2)c1 (stereo not given),-0.02%
6,Fc1ccc(-c2ccc(CNCc3ccccn3)o2)cc1Cl,-0.65%
7,C/C(=N\NC(=O)c1ccccc1F)c1ccccn1,10.8% (active)
8,Cc1cc2c(nc1C)CCCN2C,0.83%
9,CNS(=O)(=O)c1ccc(NC(=O)Nc2ccc3c(c2)OCO3)cc1,18.5% (active)
10,Cc1occc1C(=O)Nc1cccc(Cn2cccn2)c1,0.48%
11,O=S(=O)(c1ccc2c(c1)OCCCO2)N1CCN(S(=O)(=O)c2c(F)cccc2F)CC1,3.46%
12,C/C(=N\OC(=O)c1ccccc1)c1c(C)nc2cc(C)ccn12,1.13%
13,CCCOc1ccc(Oc2c(Cl)cnn(Cc3cccc4ccccc34)c2=O)cc1,-0.9%
14,O=C(CCCCCN1C(=O)C2C3C=CC(C3)C2C1=O)Nc1ccccn1 (stereo not given),2.03%
15,C=CCN1C(=O)[C@@H](CC(=O)NCCCOCCCC)[C@]2(C(=O)OCC)CCCCC/C=C/12,-2.8%
16,CCOC(=O)c1ccc(NC2Nc3cc(C)nn3S2)cc1 (stereo not given),2.62%
17,O=C(CCc1nnc(CCCCc2ccccc2)o1)NC(c1cccnc1)C(F)(F)F (stereo not given),1.64%
18,Nc1ccc(-c2nnc(-c3ccccc3)o2)cc1,10.4% (active)
19,C=CCN=C1NC(c2cccc(C(F)(F)F)c2)C(C(=O)OC)=C(C)N1C (stereo not given),1.38%
20,CONc1nc2nonc2nc1NOC,-3.04%
21,Cc1ccc(Cc2c(-c3ccc(C)cc3)nc3c4ccccc4ccn23)cc1,0.89%
22,CC(NC(=O)COC(=O)c1ccc2ccccc2n1)c1ccccc1 (stereo not given),5.11%
23,COC(=O)C1=C(C)N(Cc2cccc(C(F)(F)F)c2)C(=NCc2ccccc2)NC1c1ccc(Cl)cc1 (stereo not given),4.18%

row,SMILES,activation
1,N#Cc1ccc(C2=CC(=O)C[C@H](c3ccc(Cl)cc3)C2)cc1,-2.41%
2,N#CC1(Nc2ccc(-c3ccc(Cl)cc3)cc2)CCCC1,13.3% (active)
3,CC(C)C[C@@H](NC(=O)[C@H]1CCCN1C(=O)Cc1ccccc1)C(N)=O,1.33%
4,Cc1ccc(S(=O)(=O)NCCC(=O)NCc2ccc(Cl)cc2)cc1C,1.13%
5,O=C(c1cc(-c2ccccc2O)on1)N1CCCC1,13.1% (active)
6,CC(c1c[nH]c2ccccc12)c1c(-c2ccccc2)n(C)c2ccccc12 (stereo not given),0.36%
7,Brc1ccc(-c2noc(-c3ccccc3)n2)o1,15.9% (active)
8,CCCCCCCCN1C(=O)[C@@H](CC(=O)NCCCC)C[C@@]2(C(=O)OC)C1=C[C@H](C(C)(C)C)O[C@@H]2C,0.13%
9,COC(=O)[C@]1(Cc2ccccc2)NC=C(C(=O)c2ccccc2)[C@@H]1c1cccc(OC)c1,1.41%
10,CCOC(=O)c1c(S(=O)(=O)Nc2cccc(Cl)c2)c(C)n(C)c1C,-4.39%
11,COC(=O)[C@]12C[C@H](CC(=O)N3CCN(C(=O)C4CC4)CC3)C(=O)N(CCC3=CCCCC3)C1=C[C@H](C(C)C)O[C@@H]2C1CC1,1.54%
12,Cn1c(-c2ccco2)nc2cc3ccccc3cc21,19.3% (active)
13,CC(=O)C1=C(C)N(Cc2ccc(Cl)cc2)C(=S)NC1c1ccc(F)cc1 (stereo not given),3.22%
14,COc1cc(N/C=C2\CC(=O)NC(C)=C2C#N)cc(OC)c1OC,-2.99%
15,COCC(=O)N[C@@H]1C[C@@H]2O[C@@H](CO)CC[C@@H]2O[C@@H]1CCc1ccc(-c2ccccc2)cc1,2.02%
16,C=CCN1C(=O)[C@@H](CC(=O)NCCCCc2ccccc2)[C@]2(C(=O)OCC)CCCCC/C=C/12,2.01%
17,COC(=O)C[C@@H]1CC[C@@H]2[C@H](COc3ccc(NC(=O)c4cccc(F)c4)cc3C(=O)N2C)O1,7.18%
18,O=C(Nc1cccc(F)c1)NC1CCCCCCC1,10.7% (active)
19,O=C(NCCCc1ccccc1)c1cc(COc2c(F)cccc2F)on1,4.73%
20,Cc1ccc2oc(C(=O)N3CCN(C)C[C@@H]3C(C)C)c(C)c2c1,2.43%
21,COC(=O)C1=C(C)N(Cc2ccccc2C(F)(F)F)C(=NCc2ccc(C(F)(F)F)cc2)NC1c1ccc(F)cc1 (stereo not given),0.87%
